Screening results (PubChem)
Hedgehog inh – Sonic Hedgehog pathway inhibition. Shh-LIGHT2 Gli-luciferase reporter, 30 h. inhibition, % (test concentration not listed). 22,000 tested, 2.1% active. AID 2313;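 active = mean inhibition across valid replicates above about 65%, limit read from the data; inconclusive = mean under the limit, yet half or more replicates past it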;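 also: pathway switched on by Shh-conditioned medium diluted 1 in 25 in low serum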
MITF inh – MITF inhibition; TRPM1 promoter luciferase, luminescence, 24 h; inhibition, % (test concentration not listed); 37,000 tested, 0.28% active; in the data active = inhibition above about 85%; inconclusive = no clear call, values can overlap the other calls; inactive = below about 68%;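 also: human melanocyte line stably carrying TRPM1 promoter luciferase reporter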
NOMO-1 viab – STK33 inhibitor candidate reducing NOMO-1 cell viability; 37,000 tested, 7.5% active; AID 2330; NOMO-1 AML viability, CellTiter-Glo luminescence, 72 h; inhibition, % (test concentration not listed); in the data active = inhibition above about 80%; inconclusive = no clear call, values can overlap the other calls
A number is an active result; - = inactive; ? = inconclusive; . = no result given. In the library only some 7.8% were active in any assay of this set; here they are far more common.

SMILES	Hedgehog inh	MITF inh	NOMO-1 viab
O=C(COc1ccc(S(=O)(=O)N2CCOCC2)cc1)Nc1ccc(Cl)c(C(F)(F)F)c1	.	-	129
C[C@@H]1CN([C@@H](C)CO)C(=O)c2cccc(NC(=O)CCCCCC(=O)Nc3ccccc3N)c2O[C@H]1CN(C)CC1CCCCC1	.	-	138
COc1ccc(NC(=O)c2ccc(N(C)S(=O)(=O)c3ccc(OC)c(OC)c3)cc2)cc1OC	.	-	-
O=C(Nc1ccc([N+](=O)[O-])cc1Cl)c1cc(Cl)ccc1O	88.2	105.6	120.1
COc1ccc(S(=O)(=O)Nc2ccc3c(c2)CC(=O)N([C@H](C)CO)C[C@@H](C)[C@@H](CN(C)Cc2ccc(C(F)(F)F)cc2)O3)cc1	-	-	119
C[C@@H]1CN([C@@H](C)CO)C(=O)c2cccc(NC(=O)Nc3ccc(F)cc3)c2O[C@@H]1CN(C)S(=O)(=O)c1ccc(Cl)cc1	-	-	82
COc1cc(OC)cc(C2C(C#N)=C(N)Oc3n[nH]c(-c4cccnc4)c32)c1 (stereo unspecified)	.	-	-
O=C(CSc1nnc(-c2cccc(Cl)c2)n1-c1ccccc1)Nc1ccccc1	.	-	-
CCC(C)Nc1nc(OC)nc(Oc2ccc(=O)[nH]n2)n1 (stereo unspecified)	.	-	-
Cc1ccc(-n2c(Cn3ncc4ccccc4c3=O)n[nH]c2=S)cc1	.	-	-
COc1ccc(CN(C)C[C@H]2Oc3c(NC(=O)Nc4ccc(C(F)(F)F)cc4)cccc3C(=O)N([C@H](C)CO)C[C@@H]2C)cc1	-	-	94
C[C@@H]1CN([C@@H](C)CO)C(=O)Cc2cc(NS(=O)(=O)c3cn(C)cn3)ccc2O[C@@H]1CN(C)Cc1ccc(C(=O)Nc2ccccc2N)cc1	.	-	-
CC(C)NC(=O)Nc1cccc2c1O[C@H](CN(C)Cc1ccc(C(F)(F)F)cc1)[C@@H](C)CN([C@@H](C)CO)C2=O	-	-	-
C[C@@H]1CN([C@H](C)CO)C(=O)Cc2cc(NC(=O)Nc3ccc(C(F)(F)F)cc3)ccc2O[C@@H]1CN(C)S(=O)(=O)c1ccc(F)cc1	-	-	89.5
CCOc1ccc(NC(=O)CN2C(=O)c3ccccc3S2(=O)=O)cc1	.	-	-
Cc1cc(C)c(C(=O)Nc2ccc(S(=O)(=O)Nc3cc(C)nc(C)n3)cc2)c(C)c1	.	-	-
Cc1coc(C)c1C(=O)CC1(O)C(=O)N(Cc2cccc3ccccc23)c2ccccc21 (stereo unspecified)	.	-	-
C[C@H]1CN([C@@H](C)CO)C(=O)c2cccc(NC(=O)Nc3ccc(C(F)(F)F)cc3)c2O[C@@H]1CN(C)CC1CCCCC1	-	-	82
CCOC(=O)c1c(NC(=O)CSc2nccc(C)n2)sc(C)c1C	.	-	-
COc1cccc(CO)c1OCC(=O)Nc1ccc(F)cc1	.	-	-
Cc1ccc(C(Nc2ccccn2)c2ccc3cccnc3c2O)cc1 (stereo unspecified)	.	-	112
COc1ccc(S(=O)(=O)N(C)CC(=O)Nc2cccc(C)c2C)cc1Cl	.	-	-
C=C1C(=O)OC2/C=C(\CO)C(OC(C)=O)C/C=C(/C)CC(OC(=O)/C(C)=C\CO)C12 (stereo unspecified)	-	-	121.1
CC(C)c1ccc(OCC(=O)Nc2ccc(Br)cc2C(=O)O)cc1	.	-	-
CN1CCN(CCCN2C(=O)CSC2c2ccc(F)cc2)CC1 (stereo unspecified)	-	-	-
SMILES	Hedgehog inh	MITF inh	NOMO-1 viab
C[C@H]1CN([C@@H](C)CO)C(=O)Cc2cc(NC(=O)Cc3ccccc3)ccc2O[C@H]1CN(C)Cc1ccc(Cl)c(Cl)c1	-	-	?
O=C(CSc1nnc(-c2ccccc2)o1)Nc1cccc(F)c1	.	-	-
C[C@@H]1CCCCO[C@@H](CN(C)Cc2ccc(C(F)(F)F)cc2)[C@@H](C)CN([C@H](C)CO)C(=O)c2cc(NC(=O)c3ccccc3)ccc2O1	.	-	93
Cc1ccc(C(C)C)c(OCCSc2nc3ncnc(N)c3[nH]2)c1	.	-	-
C[C@H]1CN([C@@H](C)CO)C(=O)Cc2cc(NC(=O)CCN3CCOCC3)ccc2O[C@@H]1CN(C)Cc1ccc(-c2ccccc2)cc1	65	-	-
Cc1sc2nc(SCC(=O)NCC3CCCO3)n(-c3ccc(F)cc3)c(=O)c2c1C (stereo unspecified)	.	-	-
Cc1cc(=O)c2c(O)c3c(cc2o1)OC(C(C)(C)OC1OC(CO)C(O)C(O)C1O)C3 (stereo unspecified)	-	-	-
C[C@@H]1CN([C@@H](C)CO)C(=O)c2cccc(NC(=O)Nc3ccc(C(F)(F)F)cc3)c2O[C@@H]1CN(C)Cc1ccc(Oc2ccccc2)cc1	-	-	95
CCCn1c(-c2cccs2)n[nH]c1=O	-	-	-
O=C(NCC[n+]1ccc2ccccc2c1)c1ccccc1	-	-	-
Cc1cc(C(=O)Nc2cccc3c2O[C@@H](CN(C)Cc2ccc(-c4ccccc4)cc2)[C@H](C)CN([C@@H](C)CO)C3=O)n(C)n1	-	-	-
CCOC(=O)c1cnc2c(c(C)nn2C)c1Sc1nnc(SC)s1	83.8	-	125.1
O=C(O)CC(c1ccc(F)cc1)c1ccco1 (stereo unspecified)	.	-	-
COc1ccc(NC(=O)Nc2cccc3c2O[C@H](CN(C)C(=O)Nc2ccc(C(F)(F)F)cc2)[C@H](C)CN([C@H](C)CO)C3=O)cc1	-	-	-
C[C@H]1CN([C@@H](C)CO)C(=O)c2cccc(NS(=O)(=O)c3ccc(Cl)cc3)c2O[C@H]1CN(C)Cc1ccc(Oc2ccccc2)cc1	-	-	?
C[C@H](O)c1nc2ccccc2c(=O)[nH]1	-	-	-
Cc1ccc(S(=O)(=O)NC2(C(F)(F)F)C(=O)N(CC3CCCO3)C3=C2C(=O)CC(C)(C)C3)cc1 (stereo unspecified)	.	-	-
C[C@@H]1CN([C@@H](C)CO)C(=O)Cc2cc(NC(=O)Nc3ccc(C(F)(F)F)cc3)ccc2O[C@@H]1CN(C)C(=O)Nc1ccc(C(F)(F)F)cc1	-	-	114.4
Cc1ncc([N+](=O)[O-])n1CC(=O)N(C)c1ccccc1	.	-	-
C[C@H](CO)N1C[C@H](C)[C@H](CN(C)C(=O)Nc2ccc(F)cc2)Oc2c(NC(=O)Nc3ccc(C(F)(F)F)cc3)cccc2C1=O	-	-	103
C[C@@H]1CN([C@H](C)CO)C(=O)c2cccc(NC(=O)c3nc4ccccc4s3)c2O[C@H]1CN(C)Cc1ccc(C(=O)O)cc1	-	-	-
Cc1ccc(S(=O)(=O)N2Cc3ccccc3CC2C(=O)Nc2sc3c(c2C#N)CCCC3)cc1 (stereo unspecified)	.	-	-
C[C@@H]1CN([C@H](C)CO)C(=O)c2cccc(NC(=O)c3ccc(-c4nccs4)cc3)c2O[C@H]1CN(C)Cc1ccc(C(F)(F)F)cc1	-	-	84
Cc1nnc(SCC(=O)Nc2ccc(Cl)cc2Cl)[nH]c1=O	.	-	-
COc1ccc(C2CC(=O)c3ccc(OC)cc3O2)cc1 (stereo unspecified)	-	-	-
SMILES	Hedgehog inh	MITF inh	NOMO-1 viab
COc1ccc([N+](=O)[O-])cc1NC(=O)CN(c1cc(C(F)(F)F)ccc1Cl)S(C)(=O)=O	.	-	-
Cc1cccc(OCC(=O)Nc2ccccc2C(=O)NC(C)(C)C)c1	.	-	-
O=C(O)CCS(=O)(=O)c1nc(-c2ccccc2)cc(C(F)(F)F)n1	.	-	-
CC(C)(C)NC(=O)c1ccccc1	-	-	-
C=C1C(=O)OC2C3=C(C)C(=O)CC3C(C)CC(O)C12 (stereo unspecified)	-	-	-
C[C@@H]1CN([C@@H](C)CO)C(=O)c2cccc(NC(=O)c3nc4ccccc4s3)c2O[C@H]1CN(C)CC1CCCCC1	-	-	?
CS(=O)(=O)N(CC(=O)Nc1ccccc1C(=O)N1CCOCC1)c1cccc(Cl)c1Cl	.	-	-
Cc1cc(C(=O)Nc2cccc3c2O[C@H](CN(C)Cc2ccc(-c4ccccc4)cc2)[C@@H](C)CN([C@H](C)CO)C3=O)n(C)n1	-	-	88.5
COc1ccc(S(=O)(=O)n2nc(C)cc2C)cc1N(C)S(=O)(=O)c1ccccc1	.	-	-
CC1(C)[C@@H]2CC=C(CO[C@@H]3O[C@H](CO[C@@H]4O[C@@H](CO)[C@H](O)[C@H]4O)[C@@H](O)[C@H](O)[C@H]3O)[C@H]1C2	-	-	-
CC(C)=C1C[C@@]2(CO)C(=CC1=O)CC[C@@H](O)[C@@H]2C	-	-	-
